Laboratory results as given in PubChem BioAssay (NCI).
Compounds without any hit were thinned out: in the full panel of roughly 83,000, 20% have a hit.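 Compound tested at a single concentration for 48 hours in 96-well plates; a percent growth value below 10 was scored as active.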 Unmarked numbers belong to inactive results. Active and inactive are the calls of the source.

Experiments:
Assay in all cases: NCI-60 one-dose screen, 48 h (100 = growth as untreated, 0 = no growth, -100 = all killed)
Details in all cases: 10 µM
[1] = tested on: BT-549 breast
[2] = tested on: MDA-MB-435 melanoma
[3] = tested on: SW-620 colon
[4] = tested on: MCF7 breast
[5] = tested on: HCT-116 colon
[6] = tested on: HCC-2998 colon
[7] = tested on: KM12 colon

SMILES	growth [1]	growth [2]	growth [3]	growth [4]	growth [5]	growth [6]	growth [7]
COc1ccc2c(c1)O/C(=C\c1ccc([N+](=O)[O-])s1)C2=O	7.31% (active)	51.7%	-56.3% (active)	21.4%	-23.4% (active)	11.9%	5.98% (active)
COc1ccc(N2C(=O)C3c4[nH]c5ccc(OCc6ccccc6)cc5c4C4CCC(C(C)C)CC4C3C2=O)cc1 (centres undefined)	104%	104%	87.9%	95.2%	109%	116%	105%
COC(=O)[C@@H]1[C@H](O)[C@H](C)[C@H](O)[C@@](C)(O)/C=C\C=C(C)C(=O)Nc2c(C)c(OC(C)=O)c3c(c2O)C(=O)C(C)=C2OCOC(=C23)C(C)=C[C@@](C)(O)[C@H](O)[C@@H](C)[C@H]1OC(C)=O	105%	105%	124%	114%	114%	120%	112%
COc1cc(/C=C2\CCCC3=C2N=C2SC=NN2C3c2cc(OC)c(OC)c(OC)c2)cc(OC)c1OC (centres undefined)	37.9%	-13.2% (active)	18.5%	27.4%	-23.5% (active)	4.77% (active)	-23.5% (active)
COc1ccc(-c2nsc3c2NC(=O)CC3c2ccc(F)cc2)cc1 (centres undefined)	28%	-56.1% (active)	21.4%	22%	19.5%	56.7%	22.2%
CC(=O)C1CCC2C3CC(F)C4=CC(=O)CCC4(C)C3C(O)CC12C (centres undefined)	91.2%	102%	109%	94.5%	89.9%	105%	111%
O=C1/C(=C/c2ccc([N+](=O)[O-])o2)Oc2ccccc21	-51.3% (active)	-70.9% (active)	-77.6% (active)	7.13% (active)	-56% (active)	-1.7% (active)	48.3%
Cc1cc(C)c(NC(=O)c2sc3nc4c(cc3c2N)C(=O)CCC4)c(C)c1	56.7%	-34.4% (active)	15.6%	16.8%	23.1%	30.9%	27.3%
CC(=O)OCc1cc(-c2nc3ccccc3[nH]c2=O)nn1-c1ccc(Cl)cc1	102%	99.7%	111%	85.9%	100%	87%	108%
Cc1cccc2c1O/C(=C\c1ccc([N+](=O)[O-])o1)C2=O	-68.5% (active)	-53.2% (active)	-68% (active)	-39.7% (active)	-53.2% (active)	-67.4% (active)	-34.2% (active)
Cc1ccc(-c2nc(/C=C3/C(=O)N(C)c4ccc(F)cc43)c3ccccn23)cc1	99.9%	111%	105%	78.6%	89.3%	104%	101%
COc1ccc(-c2nn(-c3cccc(NC(=O)Nc4cc(C(F)(F)F)cc(C(F)(F)F)c4)c3)cc2-c2ccncc2)cc1Cl	-1.8% (active)	-42.8% (active)	10.9%	0.561% (active)	-22% (active)	8.03% (active)	-2.5% (active)
O=c1oc2cc(OS(=O)(=O)c3ccccc3)ccc2c2c1CCCCC2	59.9%	64.7%	44.2%	49.7%	29%	59.1%	41.1%
O=C(CCCCC[P+](c1ccccc1)(c1ccccc1)c1ccccc1)NC(COC(=O)C(Cl)Cl)(COC(=O)C(Cl)Cl)COC(=O)C(Cl)Cl	94.9%	102%	107%	95.2%	100%	109%	107%
CCN(CC)CCC(CNc1c(C)cnc2cc(Cl)ccc12)c1ccc(Cl)c(Cl)c1 (centres undefined)	75.1%	0.88% (active)	46.2%	27.4%	21.7%	-18.2% (active)	71.3%
COc1ccccc1CNCCCN1C(=O)c2ccc3c4c(ccc(c24)C1=O)C(=O)N(CCCN)C3=O	-43.4% (active)	-88.3% (active)	-69.8% (active)	-29.4% (active)	-4.19% (active)	-56.8% (active)	4.38% (active)
COc1cc(-c2cc(-c3cc4c([nH]c5ccccc54)c(-c4cc(OC)c(OC)c(OC)c4)n3)cc(-c3ccccc3)n2)cc(OC)c1OC	66.6%	-1.18% (active)	41.4%	44%	57%	72.8%	60%
